Records with an inconclusive call do not appear. Entries that show only a call come without a potency. Calls of active or inactive are those of the source. Calls come from the whole dose curve.

In this assay the target is Nucleoprotein (Lymphocytic choriomeningitis virus (strain Armstrong)) (UniProt P09992). In words: qHTS for Inhibitors of the Functional Ribonucleoprotein Complex (vRNP) of Lymphocytic Choriomeningitis Arenaviruses (LCMV): LCMV Primary Screen - GLuc reporter signal (AID 1347086). Note: nearly all actives have a fitted effect of over 70% in size. Conditions: LCMV minigenome vRNP cell assay, Gaussia luciferase reporter; series mostly up to 57.5 µM.
Nucleoprotein (Lymphocytic choriomeningitis virus (strain Armstrong)), sequence (P09992 whole entry, looked up): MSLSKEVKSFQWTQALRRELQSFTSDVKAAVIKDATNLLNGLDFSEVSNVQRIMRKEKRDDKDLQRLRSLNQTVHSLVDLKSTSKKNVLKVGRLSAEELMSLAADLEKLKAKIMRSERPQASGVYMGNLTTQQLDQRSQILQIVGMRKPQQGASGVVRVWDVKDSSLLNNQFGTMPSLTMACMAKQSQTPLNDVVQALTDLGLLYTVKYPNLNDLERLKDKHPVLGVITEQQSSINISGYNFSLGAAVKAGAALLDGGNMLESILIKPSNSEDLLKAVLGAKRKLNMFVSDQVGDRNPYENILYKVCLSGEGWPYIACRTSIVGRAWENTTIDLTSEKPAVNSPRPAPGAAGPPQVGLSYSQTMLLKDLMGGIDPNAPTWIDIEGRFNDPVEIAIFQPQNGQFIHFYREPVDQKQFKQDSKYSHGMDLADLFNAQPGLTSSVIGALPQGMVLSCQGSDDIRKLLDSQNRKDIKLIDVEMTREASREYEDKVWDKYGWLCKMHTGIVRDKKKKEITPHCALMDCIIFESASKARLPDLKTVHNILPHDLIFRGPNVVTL
With `O=c1ccc2ccc(O[C@@H]3O[C@H](CO[C@@H]4OC[C@](O)(CO)[C@H]4O)[C@@H](O)[C@H](O)[C@H]3O)cc2o1`, the Potency entry was “inactive”.
For `Cn1c(N2CCCCS2(=O)=O)nc(C(=O)NCc2ccc(F)cc2)c(O)c1=O` the value was “inactive”.
As for `CC[C@]1(O)C[C@@H]2CN(CCc3c([nH]c4ccccc34)[C@@](C(=O)OC)(c3cc4c(cc3OC)N(C=O)[C@@H]3C45CCN4CC=C[C@](CC)([C@H]45)[C@@H](OC(C)=O)[C@]3(O)C(=O)OC)C2)C1` (stereo partly specified), the Potency entry is “inactive”.
With `COc1cc(O)c2c(=O)c3c(OC)c(O)ccc3oc2c1`, the Potency entry is “inactive”.
On to `CC(=O)N1CCN(c2ccc(OCc3nn(C)c(C)c3-c3cccc4c(CCCOc5cc(C)c(Cl)c(C)c5)c(C(=O)O)n(Cc5cccnc5)c34)cc2)CC1`, for which the Potency result was “inactive”.
Consider `CC(C)=CCCC(C)CC=O` (stereo unspecified), for which the Potency entry is “inactive”.
For `CC(=O)c1ccccc1O` the value was “inactive”; for `C=C(C)c1cc2c(ccc3ccc(=O)oc32)o1`, “inactive”; for `CC(=O)O[C@@H]1[C@H](OC(=O)CC(C)C)c2c(ccc3ccc(=O)oc23)OC1(C)C`, “inactive”.
For `CC(=O)OCC1=C(C(=O)O)N2C(=O)[C@@H](NC(=O)Cc3ccccc3)[C@H]2SC1` the value was “inactive”; for `C/C(=N/N=C(\C)c1ccccc1O)c1ccccc1O`, “inactive”; for `COc1cc(C(C)=O)cc(OC)c1O`, “inactive”.
For `Cc1ccc(C(C)C)cc1O` the value was “inactive”; for `NCCCCCN`, “inactive”.
Turning to `COc1cc2c(c(OC)c1OC)-c1c(cc3c(c1OC)OCO3)C1OC2[C@@H](C)[C@H]1C` (stereo partly specified), the Potency entry is “inactive”.
Regarding `C#C[C@]1(O)CC[C@H]2[C@@H]3CCC4=Cc5oncc5CC4(C)[C@H]3CCC21C` (stereo partly specified), the Potency result is “inactive”.

(Values after PubChem BioAssay (NCATS).)
